Measured values reported in PubChem BioAssay AID1159580 (chemical genetic matrix, 2015).
Several values for one entry are separate records, joined by “and”; a condition that tells them apart may be missing. Equal values may be shown once. Out of some 5,500 compounds screened, about 2,000 (36%) were called active. About 18% were inconclusive and are not listed. No stated cut-off is given here; in the data, active means normalized growth mostly below about 0.91 (no sharp cut-off); inconclusive means no clear call, values can overlap the other calls; inactive means mostly above about 0.92. Some of the results follow.

Experiment: chemical genetic growth profiling, strain panel (AID 1159580);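 further: tested at 20 µM; growth read once vehicle control cultures reached saturation at 30 °C; 1 = growth at the plate median or of vehicle wells; lower values mean less growth of the strain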
Settings: S. cerevisiae deletion strains, growth OD

Measured: normalized growth

CC(=O)OCC[N+](C)(C)C
active: locus YAL026C, strain drs2, hits give low values 1.1 [resistant] | locus YDR137W, strain rgp1, hits give low values 1.55 [resistant] | locus YDR159W, strain sac3, hits give low values 1.15 [resistant] | locus YDR195W, strain ref2 1.21 [resistant] | locus YLR221C, strain rsa3, hits give low values 1.1 [resistant] | locus YLR262C, strain YPT6 (second series), hits give low values 1.27 [resistant] | locus YNL248C, strain rpa49, hits give low values 1.12 [resistant] | locus YOR144C, strain elg1, hits give low values 1.09 [resistant] | locus YOR270C, strain vph1, hits give low values 0.749 | locus YPL256C, strain CLN2, hits give low values 1.24 [resistant] | locus YPR141C, strain kar3, hits give low values 1.09 [resistant]
inactive: locus YAL013W, strain DEP1, hits give low values 1.01 | locus YAL021C, strain ccr4, hits give low values 1.03 | locus YAL030W, strain snc1, hits give low values 1.02 | locus YBL061C, strain skt5, hits give low values 1.03 | locus YBR009C, strain hhf1, hits give low values 1.08 | locus YBR021W, strain FUR4, hits give low values 1.06 | locus YBR023C, strain chs3, hits give low values 1.05 | locus YBR171W, strain sec66, hits give low values 0.999 | locus YBR229C, strain ROT2, hits give low values 1.01 | locus YBR231C, strain swc5, hits give low values 1.03 | locus YBR279W, strain paf1, hits give low values 1.04 | locus YCL011C, strain gbp2, hits give low values 1.07 | locus YCL016C, strain dcc1, hits give low values 1.05 | locus YCL029C, strain bik1, hits give low values 1.04 | locus YCL069W, strain vba3, hits give low values 1.03 | locus YCR088W, strain abp1, hits give low values 1.02 | locus YDL005C, strain med2, hits give low values 1 | locus YDL035C, strain GPR1, hits give low values 0.961 | locus YDL040C, strain nat1, hits give low values 1.02 | locus YDL074C, strain BRE1, hits give low values 0.965 | locus YDL101C, strain DUN1, hits give low values 0.985 | locus YDL134C, strain PPH21, hits give low values 0.986 | locus YDL185W, strain tfp1, hits give low values 0.969 | locus YDL192W, strain arf1, hits give low values 1.02 | locus YDR001C, strain nth1, hits give low values 1.01 | locus YDR069C, strain doa4, hits give low values 1 | locus YDR101C, strain arx1, hits give low values 1.07 | locus YDR162C, strain NBP2, hits give low values 0.948 | locus YDR297W, strain sur2, hits give low values 1.02 | locus YDR318W, strain mcm21, hits give low values 1.01 | locus YDR334W, strain swr1, hits give low values 1.03 | locus YDR335W, strain msn5, hits give low values 1 | locus YDR388W, hits give low values 1.02 | locus YDR392W, strain spt3, hits give low values 1.13 | locus YDR502C, strain sam2, hits give low values 1.01 | locus YEL003W, strain gim4, hits give low values 1.01 | locus YEL037C, strain rad23, hits give low values 1.03 | locus YEL061C, strain CIN8 (second series), hits give low values 1.03 | locus YEL061C, strain CIN8, hits give low values 0.993 | locus YER015W, strain faa2, hits give low values 1.07 | locus YER016W, strain bim1, hits give low values 1.02 | locus YER110C, hits give low values 1.01 | locus YER111C, strain swi4, hits give low values 1.02 | locus YER155C, strain BEM2 (second series), hits give low values 1.11 | locus YER155C, strain BEM2, hits give low values 1.02 | locus YER167W, strain BCK2, hits give low values 1.01 | locus YFR010W, strain ubp6, hits give low values 1.01 | locus YGL078C, strain dbp3, hits give low values 1.03 | locus YGL086W, strain mad1, hits give low values 1.01 | locus YGL167C, strain pmr1, hits give low values 1.01 | locus YGL173C, strain kem1, hits give low values 1.02 | locus YGL227W, strain vid30, hits give low values 1.02 | locus YGL240W, strain doc1, hits give low values 1.11 | locus YGL248W, strain PDE1, hits give low values 0.99 | locus YGL253W, strain hxk2, hits give low values 1.03 | locus YGR135W, strain pre9, hits give low values 0.996 | locus YGR252W, strain gcn5, hits give low values 0.943 | locus YHR013C, strain ard1, hits give low values 1.11 | locus YHR027C, strain rpn1, hits give low values 1.02 | locus YHR030C, strain SLT2, hits give low values 1.01 and 1.08 | locus YHR079C, strain IRE1 (second series), hits give low values 1.02 | locus YHR079C, strain IRE1, hits give low values 1.1 | locus YHR094C, strain hxt1, hits give low values 1.02 | locus YHR129C, strain ARP1, hits give low values 1.01 | locus YHR142W, strain chs7, hits give low values 1.1 | locus YHR200W, strain rpn10, hits give low values 1.02 | locus YIL066C, strain RNR3, hits give low values 0.988 | locus YIL073C, strain SPO22, hits give low values 0.973 | locus YIL125W, strain kgd1, hits give low values 1.03 | locus YIR030C, strain dcg1, hits give low values 1.06 | locus YJL092W, strain hpr5, hits give low values 1.02 | locus YJL095W, strain BCK1 (second series), hits give low values 1.02 | locus YJL095W, strain BCK1, hits give low values 0.928 and 1.07 | locus YJL115W, strain asf1, hits give low values 1.03 | locus YJL129C, strain trk1, hits give low values 1.09 | locus YJL134W, strain LCB3, hits give low values 1.02 | locus YJL154C, strain vps35, hits give low values 1.03 | locus YJL164C, strain tpk1, hits give low values 1.05 | locus YJL166W, strain qcr8, hits give low values 1.04 | locus YJL168C, strain set2, hits give low values 1.03 | locus YJL187C, strain SWE1 (second series), hits give low values 0.951 | locus YJL187C, strain SWE1, hits give low values 1.02 | locus YJR043C, strain POL32, hits give low values 0.994 | locus YJR066W, strain TOR1, hits give low values 1.03 | locus YJR075W, strain HOC1, hits give low values 0.978 | locus YKL009W, strain mrt4, hits give low values 0.945 | locus YKL068W, hits give low values 1.01 | locus YKL085W, strain MDH1 (second series), hits give low values 1.01 | locus YKL085W, strain MDH1, hits give low values 1.01 | locus YKL160W, strain elf1, hits give low values 1.03 | locus YKR001C, strain vps1, hits give low values 0.975 | locus YKR026C, strain gcn3, hits give low values 1.03 | locus YKR091W, strain srl3, hits give low values 1.02 | locus YLL001W, strain dnm1, hits give low values 1.02 | locus YLL026W, hits give low values 1.03 | locus YLL041C, strain sdh2, hits give low values 1.02 | locus YLR027C, strain aat2, hits give low values 1.02 | locus YLR039C, strain RIC1, hits give low values 0.756 | locus YLR058C, strain SHM2, hits give low values 0.972 | locus YLR102C, strain apc9, hits give low values 1.01 | locus YLR113W, strain HOG1, hits give low values 1.14 | locus YLR258W, strain gsy2, hits give low values 1.04 | locus YLR262C, strain YPT6, hits give low values 0.801 | locus YLR268W, strain sec22, hits give low values 0.967 | locus YLR320W, strain mms22, hits give low values 1.1 | locus YLR330W, strain CHS5, hits give low values 0.998 | locus YLR342W, strain FKS1 (second series), hits give low values 0.986 | locus YLR342W, strain FKS1, hits give low values 1.01 | locus YLR357W, strain rsc2, hits give low values 1.12 | locus YLR370C, strain arc18, hits give low values 1.03 | locus YLR371W, strain rom2, hits give low values 1.08 | locus YLR384C, strain iki3, hits give low values 1.02 | locus YLR418C, strain cdc73, hits give low values 0.99 | locus YML016C, strain PPZ1, hits give low values 0.993 | locus YML032C, strain rad52, hits give low values 0.918 | locus YML120C, strain ndi1, hits give low values 1.04 | locus YML124C, strain tub3, hits give low values 1 | locus YMR058W, strain fet3, hits give low values 1.05 | locus YMR078C, strain ctf18, hits give low values 1.02 | locus YMR125W, strain sto1, hits give low values 1.05 | locus YMR129W, hits give low values 1.02 | locus YMR205C, strain PFK2, hits give low values 1.08 | locus YMR223W, strain ubp8, hits give low values 0.978 | locus YMR231W, strain pep5, hits give low values 0.993 | locus YMR307W, strain GAS1, hits give low values 1.07 | locus YNL067W, strain RPL9B, hits give low values 0.961 | locus YNL071W, strain lat1, hits give low values 1.04 | locus YNL183C, strain NPR1, hits give low values 1.04 | locus YNL209W, strain ssb2, hits give low values 1.02 | locus YNL233W, strain BNI4, hits give low values 0.973 | locus YNL250W, strain rad50, hits give low values 1.02 | locus YNL271C, strain bni1, hits give low values 1.01 | locus YNL298W, strain CLA4, hits give low values 1.01 | locus YNL307C, strain MCK1, hits give low values 1.03 | locus YNL322C, strain KRE1 (second series), hits give low values 1.07 | locus YNL322C, strain KRE1, hits give low values 1.02 | locus YNR049C, strain mso1, hits give low values 1.01 | locus YNR052C, strain pop2, hits give low values 1.02 | locus YOL012C, strain htz1 1.26 | locus YOL147C, strain pex11, hits give low values 1.03 | locus YOR001W, strain rrp6, hits give low values 0.99 | locus YOR061W, strain CKA2, hits give low values 0.994 | locus YOR069W, strain VPS5, hits give low values 1.01 | locus YOR070C, strain gyp1, hits give low values 1.02 | locus YOR080W, strain dia2, hits give low values 1.02 | locus YOR083W, strain WHI5, hits give low values 1.05 | locus YOR106W, strain vam3, hits give low values 1.08 | locus YOR136W, strain idh2, hits give low values 1.02 | locus YOR184W, strain ser1, hits give low values 0.988 | locus YOR231W, strain MKK1, hits give low values 1.08 | locus YOR265W, strain rbl2, hits give low values 1.02 | locus YOR290C, strain snf2, hits give low values 1.06 | locus YOR316C, strain cot1, hits give low values 1.01 | locus YPL051W, strain arl3, hits give low values 1.05 | locus YPL055C, strain LGE1, hits give low values 0.982 | locus YPL078C, strain atp4, hits give low values 1.04 | locus YPL106C, strain sse1, hits give low values 1.02 | locus YPL240C, strain hsp82, hits give low values 1.01 | locus YPL241C, strain CIN2, hits give low values 1 | locus YPR119W, strain clb2, hits give low values 1.01 | locus YPR163C, strain tif3, hits give low values 1.01 | locus YPR167C, strain met16, hits give low values 1.03 | strain wtn01, hits give low values 0.996
